Screening data: PubChem, National Center for Advancing Translational Sciences (NCATS)
Sfp inh = qHTS Assay for Inhibitors of Bacillus subtilis Sfp phosphopantetheinyl transferase (PPTase); 4'-phosphopantetheinyl transferase ffp (Bacillus subtilis), Q9F4F7; Biochemical Sfp PPTase activity, qHTS; Potency, µM, actives largely listed as inhibitors; 310,000 tested, 3.5% active;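 further: the enzyme is Sfp with the accession as filed and its product quenches rhodamine fluorescence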
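Buffer: 50 mM Hepes-Na pH 7.6, 10 mM MgCl2, 0.01% Nonidet P-40, 0.01% BSA. Enzyme 15 nM, pre-exposed to compound 15 min; substrates then added and fluorescence change tracked over 30 min.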
TDP1 inh = qHTS Assay for Inhibitors of Tyrosyl-DNA Phosphodiesterase (TDP1). AID 485290, 2010. recombinant TDP1, AlphaScreen DNA substrate cleavage. Potency, µM (doses to about 130 µM), usual class: inhibitors. 350,000 tested, 0.28% active; further: nearly all actives have a fitted effect of over 40% in size
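E. coli-derived human Tdp1, 1 nM final. Cpd preinc 15 min RT; substrate 15 nM final, 5 min RT; AS bead mix 10 ug/ml final, 10 min RT. Signal loss = tyrosine-FITC cleavage. No-enzyme wells = max signal.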
JMJD2A Tudor inh = qHTS Assay for Inhibitors of JMJD2A-Tudor Domain | AID 504339, 2011 | 390,000 tested, 4.4% active | Lysine-specific demethylase 4A (Homo sapiens), O75164 | Potency, µM (top dose mostly 114 µM), hits mostly inhibitors | AlphaScreen JMJD2A-Tudor / H3K4me3 peptide binding; further: nearly all actives have a fitted effect of over 50% in size
HP1b chromo inh = HTS for Inhibitors of HP1-beta Chromodomain Interactions with Methylated Histone Tails; Chromobox protein homolog 1 (Homo sapiens), P83916; AlphaScreen HP1-beta / biotin-H3K9me3 peptide binding; Potency, µM (titrated, usually from 114 µM), most hits filed as inhibitors; 390,000 tested, 0.56% active; AID 540317, 2011; further: nearly all actives have a fitted effect of over 70% in size
Target sequence (P83916 whole entry, looked up): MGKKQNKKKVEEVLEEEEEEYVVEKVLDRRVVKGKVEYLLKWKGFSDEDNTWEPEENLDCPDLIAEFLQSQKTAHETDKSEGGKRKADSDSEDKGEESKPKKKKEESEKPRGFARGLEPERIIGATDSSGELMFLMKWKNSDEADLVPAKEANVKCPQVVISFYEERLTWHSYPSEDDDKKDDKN
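HP1-beta protein (50 nM final) preincubated 30 min at room temperature with biotinylated H3(1-18)K9me3 peptide (50 nM) in PBS pH 7.4, 0.01% Tween-20, then compound added for 30 min. AlphaScreen streptavidin donor/nickel chelate acceptor beads (10 ug/mL final), 30 min dark, luminescence read.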
G9a block = qHTS Assay for Inhibitors of Histone Lysine Methyltransferase G9a. G9a H3K9 monomethylation, AlphaScreen, 2 h. 350,000 tested, 8.8% active. Potency, µM (doses to about 102 µM), actives largely listed as inhibitors. AID 504332, 2011; further: nearly all actives have a fitted effect of over 75% in size
Target sequence (Q96KQ7 913-1193 limits assumed): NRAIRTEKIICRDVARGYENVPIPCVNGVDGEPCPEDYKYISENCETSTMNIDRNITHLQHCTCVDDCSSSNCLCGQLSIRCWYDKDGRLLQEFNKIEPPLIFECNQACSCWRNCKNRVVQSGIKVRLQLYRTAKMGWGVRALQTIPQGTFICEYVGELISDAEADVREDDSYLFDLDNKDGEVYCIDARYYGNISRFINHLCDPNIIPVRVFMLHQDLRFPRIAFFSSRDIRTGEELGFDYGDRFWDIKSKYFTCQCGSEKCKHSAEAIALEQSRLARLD
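G9a (20 nM) preincubated 15 min RT with compounds, then 500 nM biotinylated H3K9 peptide and 20 uM SAM added; 2 h RT reaction. Monomethyl-H3K9 product detected by AlphaScreen with anti-H3K9me1 antibody, streptavidin donor and anti-rabbit IgG acceptor beads.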
BAZ2B inh = qHTS Assay for Inhibitors of BAZ2B; Bromodomain adjacent to zinc finger domain protein 2B (Homo sapiens), Q9UIF8; 360,000 tested, 4.4% active; Potency, µM (titrated, usually from 114 µM), most hits filed as inhibitors; AlphaScreen BAZ2B-H3K14Ac peptide displacement; AID 504333, 2011; further: nearly all actives have a fitted effect of over 60% in size
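In this displacement format the biotinylated H3(5-23) peptide acetylated at Lys14 serves as ligand at 50 nM, with BAZ2B at 50 nM in PBS pH 7.4 containing 0.01% Tween-20. Donor and acceptor beads are 10 ug/mL final.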
A number is an active result; – = inactive; ? = inconclusive; · = no result shown; [ ] = another dose, or the depositor's remark. Most compounds without a hit are left out; they make up all but 12% or so of the library. The call rests on the fitted dose curve; in most records, active means well fitted curve in the direction sought with a large enough effect; inconclusive means small, poorly fitted or top-dose-only effect, or another doubt; inactive means no such curve, though single readings can be large; an effect the other way counts as inactive or inconclusive.

SMILES | Sfp inh | TDP1 inh | JMJD2A Tudor inh | HP1b chromo inh | G9a block | BAZ2B inh
CN(C)c1ccc(C(C(=O)NCC2CCCO2)N(C(=O)c2snc(C(N)=O)c2N)c2ccc3c(c2)OCO3)cc1 (stereo not given) | – | – | ? | – | 40µM | ?
CCN1/C(=C\C(C)=O)Sc2ccc(OC)cc21 | – | – | – | – | 5µM | –
COc1ccc(C(=O)NNC(=O)c2cc3cc(OC)ccc3oc2=O)cc1 | – | – | – | – | · | ?
CN(C)c1nc(N/N=C/c2ccccc2O)nc(Nc2ccc(F)cc2)n1 | – | – | – | – | – | ?
Cc1ccc(OCC(=O)N/N=C/C=C/c2ccco2)cc1C | 44.7µM | – | – | – | 39.8µM | ?
C=CCn1c(CCCOc2ccc(Cl)cc2Cl)nnc1SCC(=O)Nc1nccs1 | – | – | – | – | 39.8µM | –
O=C1c2ccccc2C(=O)N1CSc1nnc(Nc2ccccc2)s1 | – | – | –[11.4 µM] | – | ? | –
CCOC(=O)c1sc(N)nc1C(C)C | 45µM | – | – | ? | ? | –
Cc1ccc(NC(=O)Cn2cc(S(=O)(=O)N3CCCC3)c(S(=O)(=O)N3CCCC3)c2)c(C)c1 | · | – | – | – | – | –
CCOc1ccc(N2C(=O)/C(=C/c3ccco3)N(C)C2=S)cc1 | 39.8µM | – | – | – | 10µM | –
Cc1[nH][nH]c(=O)c1C(c1c(C)[nH][nH]c1=O)c1cn(Cc2cccc3ccccc23)c2ccccc12 | – | – | –[11.4 µM] | 28.2µM | 44.7µM | ?
CCOC(=O)c1c(C)sc(-c2c(-c3cc(C)ccc3C)[nH]c3c2c(=O)n(C)c(=O)n3C)c1O | · | – | ? | – | ? | 79µM
N#C/C(=C/c1ccc(F)cc1)C(N)=S | 35µM | – | – | – | 5.6µM | –
CCC(=O)NC(c1ccc([N+](=O)[O-])cc1)c1c(O)ccc2ccccc12 (stereo not given) | – | – | ? | – | ? | –
CCN(CC)C(=O)COc1ccc(/C(C)=N/NC(=O)c2ccccc2-n2cccc2)cc1 | – | – | – | – | ? | –
Cc1cn2c(=O)cc(COC(=O)c3cccc(NC(=O)COc4ccccc4)c3)nc2s1 | · | – | – | – | –[12.7 µM] | –
CCOc1ccc(C2=NC(c3cccs3)=Nc3ccc(CC)cc3N2)cc1OCC | · | – | 25µM | ? | 10µM | 10µM
CC(C)Cn1c(-c2ccco2)csc1=Nc1cccnc1 | ? | – | – | – | 45µM | 32µM
Cc1ccc(NS(=O)(=O)c2ccc3[nH]c4c(c3c2)CCCC4)c(C)c1 | · | – | 28.2µM | ? | 15.8µM | 39.8µM
CCOC(=O)/C(C#N)=C/c1cc2ccccc2nc1N1CCOCC1 | – | – | – | – | – | –
CCNC(=S)NNC(=O)c1cc(-c2cccc(C)c2)nc2ccccc12 | – | – | – | – | ? | –
Cc1ccc(S(=O)(=O)N2CCN(C(=O)CCc3c[nH]c4ccccc34)CC2)cc1 | · | – | – | – | – | –
COc1cc([N+](=O)[O-])cc(/C=N/NC(=O)C(C)Nc2cccc3ccccc23)c1O (stereo not given) | – | – | ? | – | 45µM | 45µM
Cc1ccccc1Nc1c(-c2ccc(N3CCOCC3)cc2)nc2cccc(C)n12 | · | –[12.3 µM] | 22µM | ? | 14µM | ?
COC(=O)[C@@H]1C[C@H]2CC[C@H](O)C[C@H]2N1Cc1c(F)cccc1Cl | – | – | · | · | · | ·
COc1cc(SC)ccc1C(=O)N1CCN(Cc2ccccc2)CC1 | – | – | – | – | –[0.501 µM] | –
CCn1c(CC(=O)Nc2ccc(C)cc2)nnc1SCC(=O)NCc1ccccc1 | – | – | – | – | –[12.7 µM] | –
S=C(NN=C(C1CC1)C1CC1)Nc1ccccc1 | 20µM | – | 50µM | – | 5.6µM | –
Cc1nc(NS(=O)(=O)c2cccs2)c2c3c(sc2n1)CCC3 | – | – | – | – | 79µM | ?
